From PubChem BioAssay
ADAM10 inh: ADAM10 inhibition, QFRET primary screen; recombinant ADAM10, EDANS/DABCYL FRET peptide cleavage, 3 h; inhibition, % at 7 µM; hit rate 0.62% among 370,000; AID 720582;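 active = inhibition above a per-campaign cutoff equal to the mean of compounds falling between control-based bounds plus 3 SD, cut at about 20% in these data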;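 note: 0% = DMSO wells while the 100% control is not disclosed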
Target sequence (O14672 214-748 limits assumed): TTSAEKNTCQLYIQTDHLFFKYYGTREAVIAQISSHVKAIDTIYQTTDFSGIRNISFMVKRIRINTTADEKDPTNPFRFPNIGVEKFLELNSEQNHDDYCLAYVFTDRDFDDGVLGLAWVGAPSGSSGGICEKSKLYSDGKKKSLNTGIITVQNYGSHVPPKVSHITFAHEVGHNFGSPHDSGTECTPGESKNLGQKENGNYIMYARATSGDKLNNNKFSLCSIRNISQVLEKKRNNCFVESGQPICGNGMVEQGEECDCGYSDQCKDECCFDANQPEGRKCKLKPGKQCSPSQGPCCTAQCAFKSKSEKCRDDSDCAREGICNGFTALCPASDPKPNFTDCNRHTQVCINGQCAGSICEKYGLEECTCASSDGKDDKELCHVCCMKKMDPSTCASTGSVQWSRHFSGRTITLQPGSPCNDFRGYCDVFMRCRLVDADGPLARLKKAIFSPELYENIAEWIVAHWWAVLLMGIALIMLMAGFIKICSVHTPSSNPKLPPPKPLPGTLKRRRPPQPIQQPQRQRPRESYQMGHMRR
aDG glyco up: alpha-DG glycosylation activation | Pro5-aDG cells, alpha-DG glycosylation AlphaScreen (IIH6); 0% Pro5, 100% B10-LARGE cell signal | activation, % at 10 µM | hit rate 0.22% among 360,000;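 active = activation of at least 8% versus controls, or a plate z-score of at least 8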;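 note: Pro5 are CHO cells carrying HIG-tagged alpha-DG that lacks glycosylation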
NR3A LBD binder: NR3A (human) ligand-binding domain modulation. NR3A LBD differential scanning fluorimetry, Tm shift; 0% = protein alone, 100% = glycine-bound protein. Tm shift relative to glycine control, % at 25 µM. hit rate 2.5% among 340,000. AID 1259313;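 active = melting temperature shift of at least 10% of the positive control shift, at one fixed dose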
FAS TE block: blocks the thioesterase domain of human fatty acid synthase | P49327 | recombinant FAS-TE, OMFH fluorogenic substrate, fluorescence endpoint | inhibition, % at 15 µM | AID 602261 | hit rate 0.67% among 360,000;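 active = compounds whose normalised, plate-corrected inhibition of enzyme fluorescence in the single-dose primary screen is 50% or more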;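 note: 0% = DMSO with enzyme and 100% = substrate without enzyme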
ADAM17 inh: inhibitors of human ADAM17 | P78536 | inhibition, % at 6.95 µM | hit rate 0.83% among 370,000 | recombinant ADAM17, EDANS/DABCYL FRET peptide cleavage | AID 720648;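 active = inhibition above the mean of compounds lying between control limits plus 3 SD, set per campaign, cut at about 8.5% in these data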;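 note: 0% = DMSO-only wells as the low control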
ADAM10 counter: counter-screen for ADAM17 exosite inhibitors: inhibitors of human ADAM10; shares compounds with ADAM17 inh; inhibition, % at 6.95 µM; recombinant ADAM10, EDANS/DABCYL FRET peptide cleavage, 3 h; AID 743256; hit rate 47% among 2,900;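 active = mean inhibition over the triplicate runs exceeds the activity threshold set in the earlier primary screen, cut at about 20% in these data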;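 note: 0% = DMSO wells and 100% = marimastat wells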
ADAM17 confirm: human ADAM17 inhibition, confirmation; AID 743257; shares compounds with ADAM17 inh; hit rate 65% among 2,900; recombinant ADAM17, EDANS/DABCYL QFRET peptide cleavage; inhibition, % at 6.95 µM;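 active = mean inhibition across replicates above the hit cutoff set in the primary screen, cut at about 8.5% in these data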;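 note: 0% = DMSO wells and 100% = marimastat wells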
Starred values were filed as active, the others as inactive. In the library only some 4% were active in any assay of this set; here they are far more common.

COc1ccccc1NC(=O)c1ccc(Cl)c(S(=O)(=O)N2CCCCC2)c1 was read as ADAM10 inh 13.8, aDG glyco up -0.1, NR3A LBD binder 0.3, FAS TE block 18.8, ADAM17 inh 10.1*, ADAM10 counter 3.1 and ADAM17 confirm 2.9.
For CC(C)(C)c1csc(NNC(=O)c2ccc(Br)cc2)n1 the results were ADAM10 inh 19.5, aDG glyco up -0.1, NR3A LBD binder -3.6, FAS TE block -12.9, ADAM17 inh 8.7*, ADAM10 counter -5.3 and ADAM17 confirm 4.0.
For Cc1ccc(S(=O)(=O)Nc2ccccc2CNc2ccccn2)cc1 the results were ADAM10 inh 13.6, aDG glyco up 0.1, NR3A LBD binder -6.7, FAS TE block 21.1, ADAM17 inh 8.8*, ADAM10 counter 18.5 and ADAM17 confirm 10.4*.
`O=C(Nc1cccc(NC(=O)c2ccc3c(c2)OCO3)c1)c1ccccc1` gave ADAM10 inh 2.9, aDG glyco up 0.2, NR3A LBD binder -4.8, FAS TE block 5.6 and ADAM17 inh 3.9.
For N/C(=N\N=C\c1ccc2c(c1)OCO2)c1nonc1N the results were ADAM10 inh 19.6, aDG glyco up -0.3, NR3A LBD binder -2.8, FAS TE block -1.4, ADAM17 inh 9.8*, ADAM10 counter 10.6 and ADAM17 confirm 6.1.
COc1ccc(NC2c3ccccc3C(=O)N2c2cccnc2)cc1 (stereo not given) was read as ADAM10 inh 7.2, aDG glyco up 0.0, NR3A LBD binder -0.8, FAS TE block -4.7 and ADAM17 inh -1.6.
`CCOC(=O)C1(C)CCCCCN1C(=O)c1ccc(OC)c(C(F)(F)F)c1` (stereo not given) gave ADAM10 inh 6.5, aDG glyco up -0.2, FAS TE block 2.5, ADAM17 inh 8.7*, ADAM10 counter -2.8 and ADAM17 confirm -2.2.
`O=c1c2ccccc2ncn1CCOCCOc1cccc(Br)c1` gave ADAM10 inh 3.5, aDG glyco up 0.1, NR3A LBD binder -2.2, FAS TE block -4.6 and ADAM17 inh -0.2.
For CCCCOc1ccc(S(=O)(=O)N2CCCCC2)cc1 the results were ADAM10 inh 3.1, aDG glyco up 0.3, NR3A LBD binder -2.0, FAS TE block 22.6 and ADAM17 inh -1.6.
O=S(Cc1ccc(Br)cc1)Cc1nnc(SCc2ccc(Cl)cc2)n1-c1ccccc1 (stereo not given) was read as ADAM10 inh 18.3, aDG glyco up 0.2, NR3A LBD binder -9.7, FAS TE block 38.9, ADAM17 inh 8.6*, ADAM10 counter 27.2* and ADAM17 confirm 14.8*.
c1ccc(OCc2nc(-c3cccs3)no2)cc1 was read as ADAM10 inh 2.0, aDG glyco up 0.0, NR3A LBD binder 1.3, FAS TE block 5.0 and ADAM17 inh -1.0.
Screening COc1ccc(Cl)cc1Nc1nc(NCCO)nc(N2CCCC2)n1 returned ADAM10 inh -1.2, aDG glyco up 0.1, NR3A LBD binder -0.9, FAS TE block -6.9 and ADAM17 inh -2.8.
Screening Cc1ccc(C(=O)OCC(=O)c2c[nH]c3ccccc23)cc1S(=O)(=O)N1CCOCC1 returned ADAM10 inh -2.9, aDG glyco up 0.0, NR3A LBD binder -4.5, FAS TE block 6.7, ADAM17 inh 10.0*, ADAM10 counter -6.7 and ADAM17 confirm 2.7.
For Cc1ccc(NS(=O)(=O)c2cc([N+](=O)[O-])ccc2NNC(=S)Nc2cc(C)ccc2C)c(C)c1 the results were ADAM10 inh 20.0*, aDG glyco up -0.7, NR3A LBD binder 20.5*, FAS TE block 20.5, ADAM17 inh 10.1*, ADAM10 counter 33.6* and ADAM17 confirm 22.0*.
`CC1(C(=O)O)CCCN1C(=O)c1cccc(F)c1` (stereo not given) gave ADAM10 inh -13.0, aDG glyco up -0.3, FAS TE block -8.3 and ADAM17 inh -2.3.
`CCCCNC(=O)C[C@H]1C[C@@]2(C(=O)OC)C(=C[C@H](COCc3ccccc3)O[C@@H]2C)N(CCc2ccc(OC)c(OC)c2)C1=O` gave ADAM10 inh -1.1 and ADAM17 inh -0.9.
O=C(Nc1ccccc1Oc1ccccc1)c1cc([N+](=O)[O-])ccc1Cl was read as ADAM10 inh -2.8, aDG glyco up 0.6, NR3A LBD binder 6.9, FAS TE block 49.3, ADAM17 inh 8.9*, ADAM10 counter -0.2 and ADAM17 confirm 3.2.
`C#CCn1c(=NC(=O)c2ccc(S(=O)(=O)N3CCc4ccccc4C3)cc2)sc2cc(S(N)(=O)=O)ccc21` gave aDG glyco up -0.3, NR3A LBD binder -3.7 and FAS TE block -7.6.
Screening O=C(Cc1cccs1)Nc1nc(-c2ccc(F)cc2F)cs1 returned ADAM10 inh 16.1, aDG glyco up 0.1, NR3A LBD binder 2.0, FAS TE block 31.9, ADAM17 inh 14.1*, ADAM10 counter 18.5 and ADAM17 confirm 10.7*.
For CC(C)(c1ccccc1)c1ccc(OCCn2cnc3ccccc3c2=O)cc1 the results were ADAM10 inh 15.8, aDG glyco up -0.2, NR3A LBD binder 21.5*, FAS TE block 33.1, ADAM17 inh 9.6*, ADAM10 counter 27.5* and ADAM17 confirm 14.7*.
Screening CCc1ccc(C(C)NC(=O)/C(C#N)=C\c2cn[nH]c2-c2ccccc2)cc1 (stereo not given) returned ADAM10 inh 16.8, aDG glyco up -0.1, NR3A LBD binder -4.2, FAS TE block -62.7, ADAM17 inh 10.5*, ADAM10 counter 34.8* and ADAM17 confirm 17.3*.
`Oc1ccccc1-c1cc(-c2ccc(F)cc2)n[nH]1` gave ADAM10 inh 3.2, aDG glyco up 0.1, NR3A LBD binder -2.2, FAS TE block 6.9 and ADAM17 inh 0.3.
Screening CCOC(=O)c1nc(Nc2ccccc2)c2ccccc2n1 returned ADAM10 inh 3.0, aDG glyco up 0.0, NR3A LBD binder -1.1, FAS TE block -3.8 and ADAM17 inh -0.5.
CC(=O)Nc1ccc(S(=O)(=O)Nc2ccccc2C(=O)N2CCCC2)cc1 was read as ADAM10 inh -2.0, aDG glyco up 0.0, NR3A LBD binder -0.7, FAS TE block -5.6 and ADAM17 inh 1.1.
`CCOc1ccc(N=C/C=C/c2ccccc2)c(O)c1` gave ADAM10 inh -12.4, aDG glyco up 2.1, NR3A LBD binder -1.2, FAS TE block -3.9 and ADAM17 inh -5.2.
For CCn1c(SCC(=O)Nc2ccc(NC(=O)c3ccco3)cc2)nnc1-c1cccs1 the results were ADAM10 inh 9.0, aDG glyco up 0.0, NR3A LBD binder -21.3, FAS TE block -5.4, ADAM17 inh 8.8*, ADAM10 counter 9.5 and ADAM17 confirm 3.6.
